This is part of a sample that, as a whole, favours compounds with a hit. Of some 83,000 tested, about 20% had one in any assay.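 Values shown are percent growth following 48 h exposure of cells in 96-well plates to a single concentration of compound; below 10 was considered active.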 Values without a mark were called inactive. Calls of active or inactive are those of the source.
Assays:
Test in all cases: NCI-60 one-dose screen, 48 h (100 = growth as untreated, 0 = no growth, -100 = all killed)
Details in all cases: 10 µM unless noted
HCT-15 colon = test system: HCT-15 colon
HT29 colon = test system: HT29 colon
SNB-75 CNS = test system: SNB-75 CNS
SNB-19 CNS = test system: SNB-19 CNS
U251 CNS = test system: U251 CNS
PC-3 prostate = test system: PC-3 prostate
SK-MEL-5 melanoma = test system: SK-MEL-5 melanoma
UACC-62 melanoma = test system: UACC-62 melanoma
LOX IMVI melanoma = test system: LOX IMVI melanoma
SK-MEL-28 melanoma = test system: SK-MEL-28 melanoma

SMILES	growth (HCT-15 colon)	growth (HT29 colon)	growth (SNB-75 CNS)	growth (SNB-19 CNS)	growth (U251 CNS)	growth (PC-3 prostate)	growth (SK-MEL-5 melanoma)	growth (UACC-62 melanoma)	growth (LOX IMVI melanoma)	growth (SK-MEL-28 melanoma)
CC[C@@H]1C(=O)N(C)c2cnc(Nc3ccc(C(=O)NC4CCN(C)CC4)cc3OC)nc2N1C1CCCC1	4.6% (active)	-3.91% (active)	-0.626% (active)	31.3%	12.7%	28%	-80.6% (active)	11.6%	-73.5% (active)	34.4%
CCN1CCN(c2nc(C)cc(N(CCNc3ccnc4cc(Cl)ccc34)Cc3ccc4c(c3)OCO4)n2)CC1	-6.94% (active)	-13.4% (active)	9.98% (active)	29.9%	-44.6% (active)	50.7%	-96.6% (active)	44.9%	-74.5% (active)	-72% (active)
Cc1cc(Nc2ncnc3ccc(NC4=NC(C)(C)CO4)cc23)ccc1Oc1ccn2ncnc2c1	47.9%	5.46% (active)	39%	44.3%	36.2%	41.3%	19.2%	14.3%	11.2%	12.9%
Cc1nc2ccc(-n3ncc(C(=O)c4cc5ccccc5[nH]4)c3N)cc2[nH]1	30.9%	23.1%	39.9%	48.2%	24.4%	41.1%	32.8%	43.5%	14.8%	69.7%
CCc1nc2cc(/C=C/C(=O)NO)ccc2c(=O)n1CCc1ccc(OC)cc1	25.2%	6.61% (active)	24.1%	35.9%	16.5%	22.9%	0.923% (active)	-5.16% (active)	-21.8% (active)	30%
CCOc1ccc(N=C(C)Nc2ccc(OCC)cc2)cc1	92.1%	109%	80.5%	99.2%	108%	93.2%	109%	104%	102%	113%
C=CCN(/C=C1/C(=O)O[C@H](COC)[C@@]2(C)C1=C(O)C(=O)C1=C2[C@H](OC(C)=O)C[C@]2(C)C(=O)CC[C@@H]12)CC=C	24.2%	13.7%	-25.3% (active)	26.2%	21.1%	18.6%	7.65% (active)	-21% (active)	20.3%	24.4%
Clc1ccc(/C=C/c2cc(N3CCOCC3)c3cc(Cl)c(Cl)cc3n2)cc1	97.4%	93.1%	69.7%	108%	81.4%	37.2%	93.9%	98.6%	99.6%	105%
CCC1(/C=N/NC(N)=S)NC(=O)NC1=O (stereo not given)	107%	94.9%	95.9%	109%	86.8%	85.1%	102%	104%	102%	111%
O=C(Nc1ccc(N=Nc2ccccc2)cc1)c1cccc2ccccc12	21.8%	35.4%	39.3%	67.3%	63.6%	54.8%	59%	34.6%	64.4%	67.5%
Cc1sc2c(c1C)c(=O)nc1c(-c3nc(-c4ccccc4)cs3)n[nH]n12	82.4%	107%	101%	102%	94%	82.1%	102%	91.8%	95.9%	106%
COC(=O)C1CCc2sc3ncnc(Nc4cn[nH]c4C(=O)Nc4ccc(CN5CCN(C)CC5)cc4)c3c21 (stereo not given)	7.28% (active)	-0.301% (active)	-22.4% (active)	21.6%	-24.2% (active)	9.88% (active)	-59.3% (active)	58.8%	0.377% (active)	23.5%
C[N+](C)(CCOC(c1ccccc1)c1ccccc1)CC(=O)OCc1ccccc1	99.3%	101%	76%	106%	106%	98.3%	98.1%	104%	101%	106%
CCCCn1c(C)nc2ccc(Nc3nc(N4CCN(C)CC4)nc4nc[nH]c34)cc21	110%	90.9%	63.5%	95.6%	82.9%	84.2%	86.8%	91.9%	83.9%	109%
Cc1nc(NC(=O)N2CCC[C@H]2C(N)=O)sc1-c1ccnc(C(C)(C)C(F)(F)F)c1	30.4%	4.8% (active)	24.8%	66.1%	33.4%	43.3%	61.8%	23.8%	18.8%	49.2%

Reference: PubChem BioAssay (NCI)
